In PubChem BioAssay one finds growth inhibition, inhibition and outcome data, which are given here for 20 compounds.

Experiment [1] can be described thus: antimalarial activity against Dd2 strain (AID 2302;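 active = growth inhibition above 50% at the single 2 µM test dose, taken to imply half-maximal potency below 2 µM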;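 also: 0% = DMSO untreated growth and 100% = chloroquine plus artemisinin killed control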). As to conditions: P. falciparum Dd2 in RBCs, LDH growth readout, 72 h; at 2 µM; active compounds read high.
Experiment [2] can be described thus: HepG2 cytotoxicity, primary screen, cytotoxicity control for P. falciparum antimalarial project, cell-based, ATP luminescence (AID 2303;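 active = inhibition above 50%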;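 also: 0% = DMSO wells and 100% = digitonin-killed cells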). As to conditions: HepG2 viability, 24-48 h, at 10 µM, active compounds read high.
In experiment [3] the target is L-lactate dehydrogenase (Plasmodium falciparum (isolate CDC / Honduras)) (UniProt Q27743). In words: PfLDH activity inhibition – cell lysate, 3D7 strain, counter-screen for P. falciparum growth inhibition project (AID 2304).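 Also: 0% = vehicle and 100% = reference inhibitor.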 To be noted: P. falciparum 3D7 crude extract, LDH APAD/NBT absorbance; at 2 µM; active compounds read high. (In general: The purpose of a counterscreen is to sort out artefacts and off-target activity.)

Experiment [4] can be described thus: inhibition of 3D7 malaria parasite growth – strain 3D7 (AID 2306).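 Also: 0% = DMSO wells and 100% = chloroquine plus artemisinin control wells.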 As to conditions: P. falciparum 3D7 erythrocytic growth, LDH absorbance, 72 h; at 2 µM; active compounds read high.
For experiment [5], the target named is Calcium-dependent protein kinase 1 (Plasmodium falciparum (isolate 3D7)) (UniProt P62344). Put plainly: PfCDPK1 kinase inhibitors, biochemical, TCAMS library (AID 1159585; cut-off not given, nearly all actives have IC50 up to about 0.98 µM;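 also: inhibitors leave more ATP so luminescence rises with inhibition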). As to conditions: recombinant PfCDPK1, Kinase-Glo ATP depletion luminescence. (In general: Kinase-Glo reads ATP consumption through a luciferase reaction.)
Experiment [6] has as its target Plasmodium falciparum protein kinase 6 (PK6, PF3D7_1337100) (UniProt Q8IDW1). In words: PfPK6 kinase inhibitors, biochemical, TCAMS library (AID 1159586). To be noted: recombinant PfPK6, Kinase-Glo ATP depletion luminescence.
The target in experiment [7] is Protein kinase 7 (PK7), Plasmodium falciparum 3D7 (PF3D7_0213400) (UniProt Q7YTF7). In words: inhibition of Plasmodium PK7 catalytic activity – biochemical, TCAMS antimalarial set, Kinase-Glo luminescence (AID 1159587). To be noted: recombinant PfPK7, Kinase-Glo ATP depletion luminescence.
For experiment [8], the target named is Calcium-dependent protein kinase 4 (Plasmodium falciparum (isolate 3D7)) (UniProt Q8IBS5). In words: PfCDPK4 kinase inhibitors, biochemical, TCAMS library (AID 1159588; cut-off not given, nearly all actives have IC50 up to about 0.91 µM). As to conditions: recombinant PfCDPK4, Kinase-Glo ATP depletion luminescence.

Unmarked numbers belong to inactive results. For some of these results: Entries with a potency or affinity are not part of this list. The source made the active and inactive calls. Unless noted, no rule for the calls is given here.

In general, inhibition refers to the change of the read-out against control, counted positive when it falls.

Sequence of Protein kinase 7 (PK7), Plasmodium falciparum 3D7 (PF3D7_0213400) (Q7YTF7 1-343): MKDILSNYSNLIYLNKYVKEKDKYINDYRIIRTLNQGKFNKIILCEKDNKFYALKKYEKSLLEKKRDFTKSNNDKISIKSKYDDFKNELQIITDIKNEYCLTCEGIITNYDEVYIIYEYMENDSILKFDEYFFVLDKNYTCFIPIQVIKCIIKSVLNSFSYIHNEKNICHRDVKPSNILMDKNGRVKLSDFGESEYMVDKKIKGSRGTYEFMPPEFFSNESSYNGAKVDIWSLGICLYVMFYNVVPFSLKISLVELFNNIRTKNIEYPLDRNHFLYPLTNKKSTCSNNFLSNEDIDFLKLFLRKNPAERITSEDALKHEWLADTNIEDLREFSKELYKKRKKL
Sequence of Calcium-dependent protein kinase 4 (Plasmodium falciparum (isolate 3D7)) (Q8IBS5 whole entry, looked up): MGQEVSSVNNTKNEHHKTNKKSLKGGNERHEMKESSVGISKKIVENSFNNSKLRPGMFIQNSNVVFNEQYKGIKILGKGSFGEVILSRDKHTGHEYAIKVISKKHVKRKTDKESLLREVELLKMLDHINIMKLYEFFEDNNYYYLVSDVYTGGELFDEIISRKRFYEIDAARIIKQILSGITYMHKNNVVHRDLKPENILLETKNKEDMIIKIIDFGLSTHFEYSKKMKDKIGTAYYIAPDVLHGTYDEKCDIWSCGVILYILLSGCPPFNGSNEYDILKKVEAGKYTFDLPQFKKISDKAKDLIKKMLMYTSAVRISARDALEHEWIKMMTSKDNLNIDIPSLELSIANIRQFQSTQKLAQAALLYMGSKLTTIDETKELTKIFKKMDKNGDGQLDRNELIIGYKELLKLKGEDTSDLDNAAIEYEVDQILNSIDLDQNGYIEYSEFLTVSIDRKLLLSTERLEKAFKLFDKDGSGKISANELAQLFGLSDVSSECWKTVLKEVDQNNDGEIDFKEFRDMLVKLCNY
Sequence of Calcium-dependent protein kinase 1 (Plasmodium falciparum (isolate 3D7)) (P62344 whole entry, looked up): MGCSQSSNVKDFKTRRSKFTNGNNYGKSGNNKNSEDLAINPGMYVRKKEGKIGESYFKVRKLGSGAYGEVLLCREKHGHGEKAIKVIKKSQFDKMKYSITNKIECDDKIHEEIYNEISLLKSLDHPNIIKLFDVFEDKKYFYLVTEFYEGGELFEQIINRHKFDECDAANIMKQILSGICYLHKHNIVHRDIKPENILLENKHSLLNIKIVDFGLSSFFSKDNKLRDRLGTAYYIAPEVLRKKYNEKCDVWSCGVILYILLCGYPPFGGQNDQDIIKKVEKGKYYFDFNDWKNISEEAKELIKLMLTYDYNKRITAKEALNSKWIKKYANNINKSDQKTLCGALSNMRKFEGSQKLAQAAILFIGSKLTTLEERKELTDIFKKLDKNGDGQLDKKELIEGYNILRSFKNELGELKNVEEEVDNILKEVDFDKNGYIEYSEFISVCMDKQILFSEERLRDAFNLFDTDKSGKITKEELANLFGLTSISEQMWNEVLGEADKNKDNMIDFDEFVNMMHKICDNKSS
Sequence of L-lactate dehydrogenase (Plasmodium falciparum (isolate CDC / Honduras)) (Q27743 whole entry, looked up): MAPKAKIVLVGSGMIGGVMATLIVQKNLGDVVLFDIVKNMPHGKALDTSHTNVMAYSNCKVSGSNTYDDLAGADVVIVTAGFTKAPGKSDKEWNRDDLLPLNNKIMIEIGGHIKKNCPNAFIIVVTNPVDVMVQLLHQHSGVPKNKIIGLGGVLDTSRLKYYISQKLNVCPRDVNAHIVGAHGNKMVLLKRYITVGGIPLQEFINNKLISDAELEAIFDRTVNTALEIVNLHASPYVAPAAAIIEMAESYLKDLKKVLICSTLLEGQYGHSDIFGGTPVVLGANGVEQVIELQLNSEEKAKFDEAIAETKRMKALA
Sequence of Plasmodium falciparum protein kinase 6 (PK6, PF3D7_1337100) (Q8IDW1 1-305): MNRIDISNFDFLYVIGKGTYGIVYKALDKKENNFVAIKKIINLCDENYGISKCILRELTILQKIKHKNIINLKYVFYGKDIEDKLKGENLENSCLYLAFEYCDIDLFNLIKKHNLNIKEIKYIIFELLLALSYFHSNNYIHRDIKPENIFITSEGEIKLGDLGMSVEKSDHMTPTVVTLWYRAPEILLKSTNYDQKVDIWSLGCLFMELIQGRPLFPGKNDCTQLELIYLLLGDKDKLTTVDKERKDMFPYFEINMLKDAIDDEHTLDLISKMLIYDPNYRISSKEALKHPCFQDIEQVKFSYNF

With `COc1ccc2nccc([C@@H](O)CN3CCC(CO)(NCc4cc5ccccc5o4)CC3)c2c1`, the growth inhibition in experiment [1] is 7%; in experiment [4], 85% (active). For the same compound, the values for the inhibition in experiment [2] and in experiment [3] were 12% and -1%, respectively. For the same compound, the result in experiment [5], in experiment [6], in experiment [7] and in experiment [8] was inactive.
With `CC1(C)S(=O)(=O)CC(O)CS1(=O)=O`, the growth inhibition in experiment [1] is 9%; in experiment [4], 98% (active). The inhibition in experiment [2] was 8%; in experiment [3], 3%. In addition, the result in experiment [5], in experiment [6], in experiment [7] and in experiment [8] was inactive.
`CCN(CC)CCOc1c(Cl)cc(Cl)cc1CNCCCNc1cc(=O)c2ccccc2[nH]1`: the growth inhibition in experiment [1] was 6%; in experiment [4], 97% (active). Also, the results for the inhibition in experiment [2] and in experiment [3] were 11% and -1%, respectively. Further, the result in experiment [5], in experiment [6], in experiment [7] and in experiment [8] was inactive.
Regarding `O=C(/C=C/c1ccc(Cl)c(Cl)c1)NCCCCCN1CCCC(c2c[nH]c3ccccc23)C1` (stereo not given), the growth inhibition in experiment [1] was 22%; in experiment [4], 99% (active). Moreover, the inhibition in experiment [2] was 25%; in experiment [3], 2%. The outcome in experiment [5], in experiment [6], in experiment [7] and in experiment [8] was inactive.
`COc1c(Br)cc(Br)cc1C(C)=O`: the results for the growth inhibition in experiment [1] and in experiment [4] were -2% and 95% (active), respectively. Further, the inhibition in experiment [2] was 3%; in experiment [3] it was 1%. Further, the result in experiment [5], in experiment [6], in experiment [7] and in experiment [8] was inactive.
For the compound `O=C(NC1CCN(CCN2CCC(c3ccccc3C(F)(F)F)CC2)CC1)c1ccc(-c2ccc(Cl)cc2)cc1`, the growth inhibition in experiment [1] is 68% (active); in experiment [4], 101% (active). The inhibition in experiment [2] is 39%; in experiment [3], 4%. Besides, the outcome in experiment [5], in experiment [6], in experiment [7] and in experiment [8] was inactive.
Turning to `O=C(c1cccc(-c2cccc(-c3nc4ccc(C(F)(F)F)cc4[nH]3)c2)c1)N1CCCCC1CN1CCC(O)C1` (stereo not given), the growth inhibition in experiment [1] was 101% (active); in experiment [4], 91% (active). Further, the inhibition is 51% (active) in experiment [2] and 0% in experiment [3]. Moreover, the outcome in experiment [5], in experiment [6], in experiment [7] and in experiment [8] was inactive.
For the compound `Clc1cccc(-c2nc(Nc3ccnc(-c4ccc(CN5CCOCC5)cc4)c3)c3ccccc3n2)c1`, the growth inhibition was 65% (active) in experiment [1] and 100% (active) in experiment [4]. Moreover, the inhibition in experiment [2] was 8%; in experiment [3] it was -4%. The outcome in experiment [5], in experiment [6], in experiment [7] and in experiment [8] was inactive.
With `Cc1cc(N(C)CCN(C)C)nc(Nc2ccc(Cl)cc2)n1`, the figures for the growth inhibition in experiment [1] and in experiment [4] were 14% and 92% (active), respectively. For the same compound, the results for the inhibition in experiment [2] and in experiment [3] were -1% and -3%, respectively. The outcome in experiment [5], in experiment [6], in experiment [7] and in experiment [8] was inactive.
`NC1=Nc2ccc(Cl)cc2C1(O)c1ccccc1` (stereo not given): the results for the growth inhibition in experiment [1] and in experiment [4] were 51% (active) and 100% (active), respectively. Moreover, the inhibition in experiment [2] and in experiment [3] was -3% in each case. Also, the outcome in experiment [5], in experiment [6], in experiment [7] and in experiment [8] was inactive.
In the case of `Cc1c(CN2CCC(N3CCC(C(=O)NC4CC4)CC3)CC2)[nH]c2c(Cl)cccc12`, the results for the growth inhibition in experiment [1] and in experiment [4] were 3% and 92% (active), respectively. For the same compound, the inhibition in experiment [2] was 22%; in experiment [3], 1%. Besides, the result in experiment [5], in experiment [6], in experiment [7] and in experiment [8] was inactive.
Turning to `CC(C)(C)c1ccc(/C=C/C(=O)NCCCCCN2CCC(c3c[nH]c4ccccc34)CC2)cc1`, the growth inhibition in experiment [1] is 12%; in experiment [4], 91% (active). For the same compound, the inhibition in experiment [2] is 70% (active); in experiment [3] it was 8%. In addition, the outcome in experiment [5], in experiment [6], in experiment [7] and in experiment [8] was inactive.
For `CCN1[C@@H](c2ccc(Cl)cc2)[C@@H](CNCc2ccccc2O)C[C@@]1(C)CO`, the growth inhibition in experiment [1] and in experiment [4] was 99% (active) each time. Moreover, the inhibition in experiment [2] was 47%; in experiment [3], -3%. Moreover, the result in experiment [5], in experiment [6], in experiment [7] and in experiment [8] was inactive.
In the case of `COc1cccc2cc(C(=O)N[C@@H](CC(C)C)C(=O)N[C@H](/C=N/N(C)C(=O)OC(C)(C)C)Cc3ccccc3)oc12`, the growth inhibition in experiment [1] was 89% (active); in experiment [4], 99% (active). Also, the inhibition is 5% in experiment [2] and -3% in experiment [3]. Also, the outcome in experiment [5], in experiment [6], in experiment [7] and in experiment [8] was inactive.
As for `O=c1c(NCCCN(Cc2ccc(F)cc2)c2ccccn2)c(NCc2ccncc2)c1=O`, the growth inhibition in experiment [1] is 95% (active); in experiment [4], 101% (active). Besides, the inhibition in experiment [2] is 30%; in experiment [3], 3%. Moreover, the result in experiment [5], in experiment [6], in experiment [7] and in experiment [8] was inactive.
Consider `CC(C)CNCc1cccc(-c2cccc(CN(CCCN3CCN(C)CC3)C(=O)/C=C/c3ccccc3)c2)c1`, for which the growth inhibition in experiment [1] was 88% (active); in experiment [4] it was 90% (active). For the same compound, the inhibition is 44% in experiment [2] and 7% in experiment [3]. Further, the outcome in experiment [5], in experiment [6], in experiment [7] and in experiment [8] was inactive.
As to `COc1cccc(CN2CCCC(COC(c3ccc(F)cc3)c3ccc(F)cc3)C2)c1O` (stereo not given), the figures for the growth inhibition in experiment [1] and in experiment [4] were 100% (active) and 98% (active), respectively. Further, the inhibition was 24% in experiment [2] and 4% in experiment [3]. In addition, the result in experiment [5], in experiment [6], in experiment [7] and in experiment [8] was inactive.
Consider `Cc1cccc2[nH]c(-c3cccc(-c4ccc(NC(=O)N[C@@H]5C[C@H]5c5ccccc5)cc4)c3)nc12`, for which the growth inhibition in experiment [1] was 49%; in experiment [4] it was 98% (active). Also, the inhibition is 25% in experiment [2] and 6% in experiment [3]. In addition, the result in experiment [5], in experiment [6], in experiment [7] and in experiment [8] was inactive.
As for `FC(F)(F)c1ccc2nc(-c3ccc(-c4cccc(CN5CCN(CCN6CCOCC6)CC5)c4)cc3)[nH]c2c1`, the growth inhibition in experiment [1] was 77% (active); in experiment [4], 98% (active). Besides, the inhibition was 47% in experiment [2] and -6% in experiment [3]. Besides, the outcome in experiment [5], in experiment [6], in experiment [7] and in experiment [8] was inactive.
On to `COc1cc2nc(C)nc(Nc3ccc4c(ccn4Cc4ccccc4)c3)c2cc1OC`, for which the growth inhibition in experiment [1] is 99% (active); in experiment [4], 101% (active). In addition, the figures for the inhibition in experiment [2] and in experiment [3] were 2% and -7%, respectively. The outcome in experiment [5], in experiment [6], in experiment [7] and in experiment [8] was inactive.
